# Data published in PubChem BioAssay (EPA / NIEHS).
# The source made the active and inactive calls. Rule for the calls: active = hit-call score of the fitted dose curve at least 0.9, where 1 is the maximum; inactive = score below 0.9.
# Read-out: Glutamate-cysteine ligase regulatory (GCLM), GCLM (gene 2730)
# Experiment: LTEA_HepaRG_GCLM: Life Technologies and Expression Analysis (LTEA) Assay for Glutamate-cysteine ligase regulatory (GCLM) using HepaRG (AID 2283500)
# Settings: mRNA level, 48 h; actives raise or lower the signal
# Protocol: LTEA_HepaRG is a cell based, multiplexed-readout assay that uses HepaRG, a human liver cell line, with measurements taken at 48 hours after chemical dosing on a 96-well plate.LTEA_HepaRG_GCLM is one of 102 assay component(s) measured in the LTEA HepaRG cell culture assay. It is a marker of Cell proliferation, survival, death.Data from the assay component LTEA_HepaRG_GCLM was analyzed into 1 endpoint. This assay endpoint, LTEA_HepaRG_GCLM, was analyzed with bidirectional fitting relative to DMSO as the negative control and baseline of activity. Using a type of inducible reporter, measures of mRNA induction for gain or loss-of-signal activity can be used to understand regulation of transcription factor activity. To generalize the intended target to other relatable targets, this assay endpoint is annotated to the ligase intended target family, where the subfamily is C-N ligase.
# A total of 1060 chemcials from the ToxCast library were tested in eight-point concentration-response experiments. Cell culture and cytotoxicity assays were conducted at Thermo Fisher Scientific's Custom Services facility (Madison, WI). A single lot of human HepaRG cells (Thermo Fisher Scientific, Frederick, MD) was used for the cell culture experiments. 96-well format collagen type I coated plates of human HepaRG cells were prepared using established methods. Briefly, cryopreserved HepaRG cells were thawed, plated at a density of approximately 100,000 cells/well in HepaRG Thaw, Plate, and General Purpose media (HPRG770, Thermo Fisher Scientific), and incubated for 48 hours. 0.5% DMSO was selected as vehicle control to balance the requisite need of DMSO in HepaRG cultures to maintain differentiation (for example, baseline metabolism, proportions of hepatocytes vs. cholangiocytes), while enabling further hepatic receptor pathway activation (for example, PXR and CAR) in response to chemical exposure. 48 hours after plating, the culture medium was replaced with HepaRG Serum-Free Incudtion Media. Cells were exposed to each test chemical in duplicate and maintained in CO2 incubators for another 48 hours. Chemical plates were thawed to room temperature and 200x concentrations of treatment groups were prepared. 8-point conentration-reponse curves were made with the highest exposure at 100 uM, followed by half-log dilutions, all in 0.5% DMSO. Each test plate contained variouse controls, induction positive controls (1mM phenobarbital), cytotoxicity positive controls ([…] aflatoxin B1), vehicle controls (0.5% DMSO), and total lysis controls (0.5% DMSO). Cell morphology images were taken using an Essen IncuCyte FLR automated microscope, with six 96-well plates imaged in about 24 minutes. Images were captured and exported and JPEG files. Spent culture media was transfered to black-well plates for the LDH assay, and remaining media was sorted at -80 C for later use. Cells were treated with RLT buffer and frozen until shipped for gene expression analysis. Total RNA was isolated from the cell suspension in 75 uL of Buffer RLT (Qiagen, Germantown, MD 20874) by Quintiles/Expression Analysis (Durham, NC) using a custom isolation procedure. Total RNA from each plate well was transferred to a preamplification plate. Fluidigm's 96.96 Dynamic ArrayTM (Fluidigm, Amsterdam, the Netherlands) technology was used for gene expression analyses by quantitative reverse transcription polymerase chain reaction (qRT-PCR, performed by Quintiles/Expression Analysis, Durham, NC)89. Standard TaqManTM Assays (Applied Biosystems/ThermoFisher Scientific, Foster City, CA) were used to assess the expression of 93 genes selected based on their selectivity and sensitivity to important hepatic receptors known to be modulated by environmental chemicals; importance in human hepatocyte functionality; and hepatotoxicity. […]
Compound,outcome,AC50
COC(=O)c1c(C(F)F)nc(C(F)(F)F)c(C2=NCCS2)c1CC(C)C,inactive,
CS(=O)(=O)c1cc(C(F)(F)F)ccc1C(=O)c1cnoc1C1CC1,inactive,
Nc1c(Cl)c(Cl)nc(C(=O)O)c1Cl,inactive,
COc1cc(Cl)c(OC)cc1Cl,inactive,
CNC(=O)N(C)c1nnc(C(C)(C)C)s1,inactive,
Cc1cnc(C2=NC(C)(C(C)C)C(=O)N2)c(C(=O)O)c1 (stereo not given),inactive,
CC(C)NC(=O)N1CC(=O)N(c2cc(Cl)cc(Cl)c2)C1=O,,27.8 µM (active)
COP(=S)(OC)SCn1nnc2ccccc2c1=O,inactive,
COP(=S)(OC)Oc1ccc([N+](=O)[O-])c(C)c1,inactive,
CCNC(=O)NC(=O)C(C#N)=NOC,inactive,
COCc1cnc(C2=NC(C)(C(C)C)C(=O)N2)c(C(=O)O)c1 (stereo not given),inactive,
CCOc1nc(F)cc2nc(S(=O)(=O)Nc3c(Cl)cccc3Cl)nn12,inactive,
CCOc1nc(C(Cl)(Cl)Cl)ns1,,1.14 µM (active)
CC(C)N1C(=O)c2ccccc2NS1(=O)=O,inactive,
CCCCOCN(C(=O)CCl)c1c(CC)cccc1CC,inactive,
O=c1n(Cl)c(=O)n(Cl)c(=O)n1Cl,inactive,
CCOP(=S)(OCC)Oc1nc(Cl)n(C(C)C)n1,inactive,
COC(=O)NS(=O)(=O)c1ccc(N)cc1,inactive,
O=P(O)(O)CCCl,inactive,
CS(=O)(=O)c1ccc(C(=O)C2C(=O)CCCC2=O)c([N+](=O)[O-])c1,inactive,

Compound,outcome,AC50
Cn1c(-c2ccccc2)cc(-c2ccccc2)[n+]1C,inactive,
CCSC(=O)N1CCCCCC1,inactive,
CC(C)=CC1C(C(=O)OCc2coc(Cc3ccccc3)c2)C1(C)C (stereo not given),inactive,
C=C(C)CN(CC)c1c([N+](=O)[O-])cc(C(F)(F)F)cc1[N+](=O)[O-],inactive,
N#CN=C1SCCN1Cc1ccc(Cl)nc1,inactive,
Cc1cc(C)nc(Nc2ccccc2)n1,inactive,
CCCCC(C#N)(Cn1cncn1)c1ccc(Cl)cc1 (stereo not given),inactive,
O=C(Nc1ccccc1-c1ccc(Cl)cc1)c1cccnc1Cl,inactive,
N#Cc1c[nH]cc1-c1cccc2c1OC(F)(F)O2,,93.2 µM (active)
CC1(C)C(C=C(Cl)Cl)C1C(=O)OC(C#N)c1cccc(Oc2ccccc2)c1 (stereo not given),inactive,
Cc1ccc(N=CN(C)C=Nc2ccc(C)cc2C)c(C)c1,inactive,
CSC(=O)c1c(C(F)F)nc(C(F)(F)F)c(C(=O)SC)c1CC(C)C,inactive,
CCC(C)n1c(=O)[nH]c(C)c(Br)c1=O (stereo not given),inactive,
COc1cc(OC)nc(NC(=O)NS(=O)(=O)c2ncccc2OCC(F)(F)F)n1,inactive,
Clc1cccc(C(Cl)(Cl)Cl)n1,inactive,
CC(C)N1C(=O)N(c2ccccc2)CSC1=NC(C)(C)C,,74.7 µM (active)
CNC(=O)Oc1cccc2ccccc12,inactive,
CCOP(=O)(OCC)Oc1nc(Cl)c(Cl)cc1Cl,inactive,
CC1(C)CON(Cc2ccccc2Cl)C1=O,inactive,
CC(C)(C)C(=O)C(Oc1ccc(Cl)cc1)n1cncn1 (stereo not given),inactive,
